Experimental data as given in the supplement of paper PMC11732987, “Enantioselective OTUD7B fragment discovery through chemoproteomics screening and high-throughput optimisation” (Communications Chemistry, 2025).

Assays:
Experiment in all cases: log2 ratio of Biotin-Ahx-Ub-VS probe labelling (fragment/DMSO); higher = less target engagement (more negative = stronger competition), active = hit call of the paper (q ≤ 0.05, log2 ratio ≤ -1)
Details in all cases: compound concentration: 200 uM; treatment time: 3 h
ALG13 = target: T1, ALG13 (UniProt Q9NP73)
T1 sequence (whole entry): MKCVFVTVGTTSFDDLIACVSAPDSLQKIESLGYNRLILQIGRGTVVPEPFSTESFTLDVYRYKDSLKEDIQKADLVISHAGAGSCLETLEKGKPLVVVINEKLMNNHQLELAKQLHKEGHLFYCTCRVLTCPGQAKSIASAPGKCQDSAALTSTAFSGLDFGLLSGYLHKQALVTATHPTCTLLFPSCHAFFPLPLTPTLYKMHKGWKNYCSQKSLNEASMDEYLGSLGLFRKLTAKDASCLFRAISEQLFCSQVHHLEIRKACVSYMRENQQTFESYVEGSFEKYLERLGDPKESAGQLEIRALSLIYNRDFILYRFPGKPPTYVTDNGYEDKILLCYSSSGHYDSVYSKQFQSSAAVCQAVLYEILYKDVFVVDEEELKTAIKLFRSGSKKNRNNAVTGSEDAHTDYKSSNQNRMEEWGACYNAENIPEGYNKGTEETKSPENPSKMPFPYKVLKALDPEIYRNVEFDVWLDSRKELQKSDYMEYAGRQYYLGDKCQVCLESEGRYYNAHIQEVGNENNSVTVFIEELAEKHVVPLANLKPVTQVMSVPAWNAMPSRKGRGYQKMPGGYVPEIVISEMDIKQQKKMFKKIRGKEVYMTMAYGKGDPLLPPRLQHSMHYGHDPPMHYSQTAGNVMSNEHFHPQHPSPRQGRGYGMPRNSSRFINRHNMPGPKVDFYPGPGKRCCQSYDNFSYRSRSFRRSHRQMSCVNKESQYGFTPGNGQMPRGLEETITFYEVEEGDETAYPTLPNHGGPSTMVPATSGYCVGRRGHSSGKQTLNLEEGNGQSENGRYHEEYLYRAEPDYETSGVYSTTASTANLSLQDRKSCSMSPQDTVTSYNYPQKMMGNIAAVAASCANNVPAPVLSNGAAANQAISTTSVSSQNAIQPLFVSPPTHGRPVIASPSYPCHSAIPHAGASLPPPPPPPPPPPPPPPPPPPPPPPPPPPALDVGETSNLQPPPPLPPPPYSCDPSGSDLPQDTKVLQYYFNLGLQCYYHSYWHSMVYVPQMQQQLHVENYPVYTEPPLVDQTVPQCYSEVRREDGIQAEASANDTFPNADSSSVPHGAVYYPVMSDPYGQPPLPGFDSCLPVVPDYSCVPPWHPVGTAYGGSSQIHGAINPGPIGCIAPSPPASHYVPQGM
Method in brief: (§1)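 Triplicate samples of HEK293T lysate, 495 µg each, received fragment at 200 µM or vehicle for 3 h, followed by Biotin-Ahx-Ub-VS (0.5 µM final) for 1 h. After NeutrAvidin enrichment of labelled DUBs and LysC/trypsin digestion, peptides were run by diaPASEF LC-MS/MS. The values are average log2 fragment/vehicle ratios from global-median-normalised Spectronaut label-free quantities, tested by unpaired t-test on proteins having ≥2 unique peptides.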

ATXN3 = ATXN3 (UniProt P54252)
Sequence of ATXN3 (P54252 whole entry): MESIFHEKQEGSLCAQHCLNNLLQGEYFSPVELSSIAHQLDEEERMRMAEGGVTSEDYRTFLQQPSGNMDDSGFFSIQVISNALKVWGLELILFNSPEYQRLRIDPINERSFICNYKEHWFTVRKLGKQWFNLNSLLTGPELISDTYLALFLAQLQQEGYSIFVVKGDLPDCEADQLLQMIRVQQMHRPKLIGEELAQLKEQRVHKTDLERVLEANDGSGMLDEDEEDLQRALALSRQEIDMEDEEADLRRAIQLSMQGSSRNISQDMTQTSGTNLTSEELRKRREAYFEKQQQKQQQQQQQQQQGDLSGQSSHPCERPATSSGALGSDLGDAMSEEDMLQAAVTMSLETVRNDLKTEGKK
Method in brief: as §1

BAP1 = target: T2, BAP1 (UniProt Q92560)
T2 sequence (whole entry): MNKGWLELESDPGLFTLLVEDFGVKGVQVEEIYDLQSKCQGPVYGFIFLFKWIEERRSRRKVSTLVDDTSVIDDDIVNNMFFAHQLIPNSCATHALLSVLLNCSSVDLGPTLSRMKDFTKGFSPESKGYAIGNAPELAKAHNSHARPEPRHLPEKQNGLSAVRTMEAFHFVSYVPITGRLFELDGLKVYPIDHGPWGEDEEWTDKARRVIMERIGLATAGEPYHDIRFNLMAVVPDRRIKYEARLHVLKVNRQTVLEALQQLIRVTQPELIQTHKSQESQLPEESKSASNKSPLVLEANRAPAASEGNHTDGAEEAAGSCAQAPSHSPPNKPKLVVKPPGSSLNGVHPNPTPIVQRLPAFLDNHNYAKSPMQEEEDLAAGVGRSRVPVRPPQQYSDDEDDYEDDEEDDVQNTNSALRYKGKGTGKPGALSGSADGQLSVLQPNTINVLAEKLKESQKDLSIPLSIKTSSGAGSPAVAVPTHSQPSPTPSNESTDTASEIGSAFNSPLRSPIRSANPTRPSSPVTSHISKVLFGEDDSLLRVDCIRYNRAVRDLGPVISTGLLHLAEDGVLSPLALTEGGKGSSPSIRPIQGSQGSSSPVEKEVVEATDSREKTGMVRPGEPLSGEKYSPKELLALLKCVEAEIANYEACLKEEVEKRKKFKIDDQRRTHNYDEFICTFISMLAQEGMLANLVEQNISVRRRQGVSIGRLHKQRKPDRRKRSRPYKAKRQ
Method in brief: as §1

EIF3F = EIF3F (UniProt O00303)
Sequence of EIF3F (O00303 whole entry): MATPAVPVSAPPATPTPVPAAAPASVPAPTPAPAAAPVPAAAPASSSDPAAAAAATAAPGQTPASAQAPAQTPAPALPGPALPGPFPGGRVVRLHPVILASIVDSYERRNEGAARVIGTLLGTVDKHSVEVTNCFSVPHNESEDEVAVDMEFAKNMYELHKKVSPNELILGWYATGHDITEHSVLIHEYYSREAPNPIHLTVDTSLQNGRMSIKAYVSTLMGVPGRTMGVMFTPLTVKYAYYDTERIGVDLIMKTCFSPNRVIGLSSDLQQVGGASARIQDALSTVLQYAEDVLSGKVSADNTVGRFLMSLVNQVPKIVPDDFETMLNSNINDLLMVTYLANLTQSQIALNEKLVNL
Method in brief: as §1

EIF3H = EIF3H (UniProt O15372)
Sequence of EIF3H (O15372 whole entry): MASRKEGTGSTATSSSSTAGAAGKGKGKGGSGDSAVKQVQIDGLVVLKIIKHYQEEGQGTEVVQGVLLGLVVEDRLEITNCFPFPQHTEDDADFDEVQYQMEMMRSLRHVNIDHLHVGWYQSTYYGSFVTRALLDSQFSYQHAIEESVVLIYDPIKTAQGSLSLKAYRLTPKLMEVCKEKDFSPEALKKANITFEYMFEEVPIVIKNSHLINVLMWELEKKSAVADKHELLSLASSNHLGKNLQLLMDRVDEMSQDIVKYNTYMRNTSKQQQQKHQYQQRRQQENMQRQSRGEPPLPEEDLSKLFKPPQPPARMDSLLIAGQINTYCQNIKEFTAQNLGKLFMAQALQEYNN
Method in brief: as §1

FAM105A = target: T3, FAM105A (UniProt Q9NUU6)
T3 sequence (whole entry): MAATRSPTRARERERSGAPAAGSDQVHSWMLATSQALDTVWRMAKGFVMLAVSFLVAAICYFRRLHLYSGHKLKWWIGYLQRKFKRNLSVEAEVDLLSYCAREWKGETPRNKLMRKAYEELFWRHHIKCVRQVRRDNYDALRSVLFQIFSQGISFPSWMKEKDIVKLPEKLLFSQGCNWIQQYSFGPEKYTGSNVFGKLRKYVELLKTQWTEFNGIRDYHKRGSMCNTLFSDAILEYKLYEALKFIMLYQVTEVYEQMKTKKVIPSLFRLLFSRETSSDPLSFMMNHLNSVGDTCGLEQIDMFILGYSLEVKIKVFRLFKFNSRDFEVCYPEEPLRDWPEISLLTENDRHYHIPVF
Method in brief: as §1

OTUB1 = OTUB1 (UniProt Q96FW1)
Sequence of OTUB1 (Q96FW1 whole entry): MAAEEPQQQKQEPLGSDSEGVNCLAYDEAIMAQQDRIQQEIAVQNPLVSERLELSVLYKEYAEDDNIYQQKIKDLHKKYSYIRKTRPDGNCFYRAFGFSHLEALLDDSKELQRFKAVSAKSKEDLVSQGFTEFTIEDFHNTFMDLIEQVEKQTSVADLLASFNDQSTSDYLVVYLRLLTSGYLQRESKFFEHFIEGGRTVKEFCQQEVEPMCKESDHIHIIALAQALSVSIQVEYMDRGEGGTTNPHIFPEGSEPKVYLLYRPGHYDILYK
Method in brief: as §1

OTUD4 = target: T4, OTUD4 (UniProt Q01804)
T4 sequence (whole entry): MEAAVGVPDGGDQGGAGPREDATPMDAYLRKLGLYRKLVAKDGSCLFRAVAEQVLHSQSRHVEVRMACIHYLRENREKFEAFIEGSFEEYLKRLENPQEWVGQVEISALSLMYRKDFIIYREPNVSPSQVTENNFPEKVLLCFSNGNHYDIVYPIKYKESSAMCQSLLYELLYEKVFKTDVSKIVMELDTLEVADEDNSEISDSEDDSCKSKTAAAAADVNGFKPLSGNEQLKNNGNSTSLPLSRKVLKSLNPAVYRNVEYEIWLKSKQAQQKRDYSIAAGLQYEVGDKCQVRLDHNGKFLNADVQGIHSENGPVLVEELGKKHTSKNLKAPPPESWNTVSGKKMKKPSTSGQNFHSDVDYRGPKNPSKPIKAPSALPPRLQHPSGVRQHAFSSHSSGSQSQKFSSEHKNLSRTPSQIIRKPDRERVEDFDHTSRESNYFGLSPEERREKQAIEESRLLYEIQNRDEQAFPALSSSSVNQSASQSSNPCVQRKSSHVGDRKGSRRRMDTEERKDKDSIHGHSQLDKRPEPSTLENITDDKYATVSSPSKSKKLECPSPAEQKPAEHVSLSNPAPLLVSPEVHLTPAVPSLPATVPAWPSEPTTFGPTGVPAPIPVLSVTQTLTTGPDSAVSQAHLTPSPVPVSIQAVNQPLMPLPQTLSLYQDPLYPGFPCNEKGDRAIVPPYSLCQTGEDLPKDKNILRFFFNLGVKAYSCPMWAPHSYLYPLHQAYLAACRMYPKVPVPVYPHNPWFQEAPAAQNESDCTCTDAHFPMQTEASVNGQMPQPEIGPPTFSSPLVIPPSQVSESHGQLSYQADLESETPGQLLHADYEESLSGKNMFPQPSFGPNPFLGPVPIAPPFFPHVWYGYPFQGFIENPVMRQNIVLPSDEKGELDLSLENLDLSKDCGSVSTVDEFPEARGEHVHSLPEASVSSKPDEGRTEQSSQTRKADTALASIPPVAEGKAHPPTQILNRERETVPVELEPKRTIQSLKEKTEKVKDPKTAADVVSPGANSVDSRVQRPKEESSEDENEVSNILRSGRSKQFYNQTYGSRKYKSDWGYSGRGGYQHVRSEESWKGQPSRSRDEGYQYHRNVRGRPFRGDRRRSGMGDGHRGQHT
Method in brief: as §1

OTUD5 = target: T5, OTUD5 (UniProt Q96G74)
T5 sequence (whole entry): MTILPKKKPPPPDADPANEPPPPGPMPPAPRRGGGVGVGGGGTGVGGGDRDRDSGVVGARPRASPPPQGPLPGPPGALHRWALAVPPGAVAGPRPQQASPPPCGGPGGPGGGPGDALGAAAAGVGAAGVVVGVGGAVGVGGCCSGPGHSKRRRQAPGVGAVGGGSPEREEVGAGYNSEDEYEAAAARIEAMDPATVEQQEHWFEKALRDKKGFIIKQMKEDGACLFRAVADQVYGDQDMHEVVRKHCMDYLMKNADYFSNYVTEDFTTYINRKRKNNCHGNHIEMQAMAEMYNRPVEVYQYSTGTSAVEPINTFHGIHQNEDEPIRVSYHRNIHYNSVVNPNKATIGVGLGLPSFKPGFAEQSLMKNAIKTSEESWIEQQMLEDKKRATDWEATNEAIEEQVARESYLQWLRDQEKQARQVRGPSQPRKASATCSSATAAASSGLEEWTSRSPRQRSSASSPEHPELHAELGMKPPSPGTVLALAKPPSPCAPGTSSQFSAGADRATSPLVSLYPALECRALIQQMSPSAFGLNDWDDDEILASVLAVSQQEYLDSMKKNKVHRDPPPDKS
Method in brief: as §1

Measured: log2 ratio of Biotin-Ahx-Ub-VS probe labelling

CCN1C(=O)C2CN(C(=O)CCl)CCN2C1=O (centres undefined)
inactive: ALG13 0.104 | ATXN3 -0.84 | BAP1 -0.369 | EIF3F -0.18 | EIF3H 0.0778 | FAM105A -0.218 | OTUB1 -0.315 | OTUD4 -0.523 | OTUD5 -0.206
